Compounds with a hit are over-represented: about 13% of the library has one in this group of screens.
USP28 inh – inhibitors of human USP28 deubiquitinase. purified USP28, Ub-rhodamine cleavage fluorescence, 30 min. inhibition, % at 25 µM. 47,000 tested, 3% active
USP8 block – inhibitors of human USP8 deubiquitinase | Ubiquitin carboxyl-terminal hydrolase 8 (Homo sapiens), P40818 | purified USP8, Ub-rhodamine cleavage fluorescence, 30 min | inhibition, % at 20 µM | 47,000 tested, 4.2% active | AID 1645853, 2021
USP17 inh – inhibitors of human USP17 deubiquitinase; purified USP17, Ub-rhodamine cleavage fluorescence, 3 h; inhibition, % at 50 µM; 47,000 tested, 6.5% active; AID 1645855, 2021
OTUD3 block – inhibitors of human OTUD3 deubiquitinase. purified OTUD3, Ub-rhodamine fluorescence, 2 h. OTU domain-containing protein 3 (Homo sapiens), Q5T2D3. AID 1645858, 2021. inhibition, % at 25 µM. 47,000 tested, 0.7% active
USP30 block – inhibitors of human USP30 deubiquitinase | 47,000 tested, 5.3% active | AID 1645860, 2021 | Ubiquitin carboxyl-terminal hydrolase 30 (Homo sapiens), Q70CQ3 | purified USP30, Ub-rhodamine cleavage fluorescence | inhibition, % at 25 µM
Target sequence (Q70CQ3 whole entry, looked up): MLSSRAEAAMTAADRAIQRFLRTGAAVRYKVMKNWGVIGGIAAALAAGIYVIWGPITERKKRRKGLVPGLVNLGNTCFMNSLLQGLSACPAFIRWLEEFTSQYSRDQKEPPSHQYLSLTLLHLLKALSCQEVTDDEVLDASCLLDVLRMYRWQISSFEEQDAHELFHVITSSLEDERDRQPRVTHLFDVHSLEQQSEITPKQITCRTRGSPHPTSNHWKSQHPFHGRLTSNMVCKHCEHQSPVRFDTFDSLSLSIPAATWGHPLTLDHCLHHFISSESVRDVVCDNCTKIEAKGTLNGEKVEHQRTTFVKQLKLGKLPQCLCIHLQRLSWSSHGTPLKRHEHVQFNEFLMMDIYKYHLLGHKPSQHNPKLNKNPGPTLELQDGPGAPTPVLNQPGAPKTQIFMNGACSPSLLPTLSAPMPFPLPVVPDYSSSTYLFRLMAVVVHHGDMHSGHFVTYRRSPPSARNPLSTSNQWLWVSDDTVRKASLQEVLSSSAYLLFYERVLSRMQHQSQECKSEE
Active calls of the source: *. Rule as the data show it: active = inhibition above about 30%; inactive = the rest.

O=C(NCCc1ccccc1)c1nc(N2CCOCC2)c2ccccc2n1 was read as USP28 inh -2, USP8 block -9, USP17 inh -12, OTUD3 block 2 and USP30 block 0.
Screening CCCN1C(SCC(=O)Nc2ccccc2CC)=NS(=O)(=O)c2ccccc21 returned USP28 inh 6, USP8 block -19, USP17 inh 0, OTUD3 block 5 and USP30 block 13.
O=C(CC1SC(=O)NC1=O)Nc1cccc(C(F)(F)F)c1 (configuration not stated) was read as USP28 inh -18, USP8 block -16, USP17 inh -9, OTUD3 block -16 and USP30 block -50.
Screening O=S(=O)(Nc1cccc(-c2nnc(Cc3ccc4c(c3)OCO4)o2)c1)c1ccccc1 returned USP28 inh 32*, USP8 block 21, USP17 inh 11, OTUD3 block 9 and USP30 block 27.
Cc1ccc(CNC(=O)c2ccccc2OCc2ccc(Cl)cc2)cc1 was read as USP28 inh 17, USP8 block 11, USP17 inh 11, OTUD3 block 12 and USP30 block 24.
For CC1(C2CC2)NC(=O)N(CCOc2ccccc2F)C1=O (configuration not stated) the results were USP28 inh -4, USP8 block 4, USP17 inh -21, OTUD3 block 3 and USP30 block 2.
Cc1n[nH]c(C)c1CC(=O)N1CCC(c2cc(=O)n3[nH]ccc3n2)CC1 was read as USP28 inh -7, USP8 block -7, USP17 inh -4, OTUD3 block -9 and USP30 block -3.
`O=C(/C=C/c1ccccc1)OCC(=O)c1ccc(Cl)cc1` gave USP28 inh -1, USP8 block 8, USP17 inh 0, OTUD3 block -2 and USP30 block 12.
COc1ccccc1NC(=O)Cn1cc(C(=O)c2ccc(C)cc2)c(=O)c2ccccc21 was read as USP28 inh 2, USP8 block -1, USP17 inh 62*, OTUD3 block 8 and USP30 block 9.
`Cc1noc2ncc(-c3nnc(Cc4ccccc4F)o3)cc12` gave USP28 inh 4, USP8 block -13, USP17 inh 11, OTUD3 block -1 and USP30 block 23.
Screening CCOc1ccc(NC(=O)Cn2c(=O)n(CCC(=O)NCc3ccccc3OC)c(=O)c3ccccc32)cc1 returned USP28 inh 6, USP8 block 32*, USP17 inh 52*, OTUD3 block 19 and USP30 block 50*.
Screening Cc1nc(C2CCN(Cc3ncc[nH]3)CC2)nc2c1CCC(=O)N2Cc1ccc(F)cc1 returned USP28 inh -4, USP8 block -16, USP17 inh -18, OTUD3 block -12 and USP30 block -27.
For Cc1ccc(CN2CCCn3nc(C(=O)NCc4ccccc4F)cc3C2=O)cc1 the results were USP28 inh 13, USP8 block 4, USP17 inh 12, OTUD3 block 0 and USP30 block 9.
For O=C(COc1ccccc1F)Nc1ccc(N2CCCCC2)c(F)c1 the results were USP28 inh -25, USP8 block -20, USP17 inh -23, OTUD3 block -15 and USP30 block -77.
For O=S(=O)(Cc1nnc(-c2ccccc2C(F)(F)F)o1)c1ccc(Cl)cc1 the results were USP28 inh -11, USP8 block -12, USP17 inh 68*, OTUD3 block -4 and USP30 block -2.
For COc1cc(OCC(=O)NC(C)C)cc2c1C(=O)O[C@@H](C)CCCC(=O)CCCCC2 the results were USP28 inh 7, USP8 block 1, USP17 inh 4, OTUD3 block 11 and USP30 block 13.
`COc1ccccc1CNC(=O)CCCCn1c(=O)c2ccccc2n(Cc2cc(=O)n3c(C)cccc3n2)c1=O` gave USP28 inh -25, USP8 block 45*, USP17 inh -32, OTUD3 block -18 and USP30 block -93.
For O=C(CSc1nnc(Cc2ccccc2)n1C1CCCCC1)Nc1ccccc1Cl the results were USP28 inh 14, USP8 block 6, USP17 inh 4, OTUD3 block 6 and USP30 block 20.

Compound activity: PubChem, Buhrlage Lab, Dana-Farber Cancer Institute and Novartis Institutes for BioMedical Research (Cambridge, Mass)
